# The other results are listed elsewhere or left out. The true hit rate is not given.
# B1: HC999 (peptide)
# chain: CATGCVVIVGAGNASASA
# B2: HC74 (peptide)
# chain: CATTPCCGSWAGNASASA
# B3: FS-988 (peptide)
# chain: CAEFTLLTRIAGNASASA
# B4: HC856 (peptide)
# chain: CALIFCHSKKAGNASASA
# B5: FS-825 (peptide)
# chain: CALRFRRKRKAGNASASA
# B6: HC8 (peptide)
# chain: CAMEEMSQHLAGNASASA
# B7: FS-153 (peptide)
# chain: CAAAIREKRAAGNASASA
# B8: FS-1355 (peptide)
# chain: CALASHPKRAAGNASASA
# B9: FS-683 (peptide)
# chain: CALADREKRAAGNASASA
# B10: HC1110 (peptide)
# chain: CAAAILRRHVAGNASASA
# B11: HC2166 (peptide)
# chain: CAEMVTSTWVAGNASASA
# B12: HC813 (peptide)
# chain: CACSGGAYDIAGNASASA
# B13: HC347 (peptide)
# chain: CAVVLLLFAGAGNASASA
# B14: HC994 (peptide)
# chain: CALAALAAYCAGNASASA
# B15: FS-1025 (peptide)
# chain: CALLARDRRQAGNASASA
# B16: HC1028 (peptide)
# chain: CALLQTASRQAGNASASA
# B17: HC523 (peptide)
# chain: CALLADARVCAGNASASA
# B18: FS-71 (peptide)
# chain: CAPPRRKRRQAGNASASA
# B19: FS-604 (peptide)
# chain: CALAARKRRQAGNASASA
# B20: HC1604 (peptide)
# chain: CAHGLSAFSLAGNASASA
# B21: HC2029 (peptide)
# chain: CAVVYCSMSYAGNASASA
# B22: HC1098 (peptide)
# chain: CASTEDLVNLAGNASASA
# B23: HC113 (peptide)
# chain: CAVVCCEMSYAGNASASA
# B24: FS-448 (peptide)
# chain: CAKGYRGKRAAGNASASA
# B25: FS-578 (peptide)
# chain: CAAKQRGKRAAGNASASA
# B26: FS-2859 (peptide)
# chain: CAEFKRCWKGAGNASASA
# B27: FS-704 (peptide)
# chain: CAQPPRPFRSAGNASASA
# B28: FS-1384 (peptide)
# chain: CAPRDRPRRSAGNASASA
# B29: FS-980 (peptide)
# chain: CAATPRPRRSAGNASASA
# B30: FS-473 (peptide)
# chain: CAPLPRPRRSAGNASASA
# B31: FS-348 (peptide)
# chain: CALCARPRRSAGNASASA
# B32: HC152 (peptide)
# chain: CAEVVTDTWVAGNASASA
# B33: HC69 (peptide)
# chain: CATTPCHGSWAGNASASA
# B34: FS-660 (peptide)
# chain: CAGTWRPRRSAGNASASA
# B35: FS-952 (peptide)
# chain: CARLVRPRRSAGNASASA
# B36: HC2403 (peptide)
# chain: CAEVPCHRPAAGNASASA
# B37: HC2348 (peptide)
# chain: CAEVWCHRPSAGNASASA
# B38: HC966 (peptide)
# chain: CALIRLKPTLAGNASASA
# B39: HC1467 (peptide)
# chain: CAFQYSPGQRAGNASASA
# B40: FS-1655 (peptide)
# chain: CARYQRRSRSAGNASASA
# B41: FS-111 (peptide)
# chain: CAYRRRPPRSAGNASASA
# B42: FS-393 (peptide)
# chain: CAYRKRQCRSAGNASASA
# B43: HC1480 (peptide)
# chain: CAYDTRCFDSAGNASASA
# B44: FS-1440 (peptide)
# chain: CAYRYRRRRSAGNASASA
# B45: FS-1296 (peptide)
# chain: CAYRRRRSRSAGNASASA
# Biological target: furin, P09958
# Test: furin cleavage Z-score vs untreated control; higher = more cleavage, active = 3.5 or more, inactive = 1 or less, 8 variable residues between constant flanks
# Procedure: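 Multiplexed peptide-cDNA fusion cleavage assay. 8-mer variable peptides flanked by constant Cys-Ala (N-term) and Ala-Gly-Asn-Ala-Ser-Ala-Ser-Ala (C-term) and conjugated to a cDNA oligonucleotide were bead-immobilised via the N-terminus. They were treated with purified furin at a 1:10 enzyme:substrate ratio in 50 mM HEPES pH 7.5, 1 mM CaCl2, 100 mM NaCl for 7.5, 15 or 30 min. Released cDNA was counted by next-generation sequencing, and log counts versus no-furin controls were lowess-adjusted and converted to robust Z-scores.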
# furin, P09958, sequence (P09958 whole entry): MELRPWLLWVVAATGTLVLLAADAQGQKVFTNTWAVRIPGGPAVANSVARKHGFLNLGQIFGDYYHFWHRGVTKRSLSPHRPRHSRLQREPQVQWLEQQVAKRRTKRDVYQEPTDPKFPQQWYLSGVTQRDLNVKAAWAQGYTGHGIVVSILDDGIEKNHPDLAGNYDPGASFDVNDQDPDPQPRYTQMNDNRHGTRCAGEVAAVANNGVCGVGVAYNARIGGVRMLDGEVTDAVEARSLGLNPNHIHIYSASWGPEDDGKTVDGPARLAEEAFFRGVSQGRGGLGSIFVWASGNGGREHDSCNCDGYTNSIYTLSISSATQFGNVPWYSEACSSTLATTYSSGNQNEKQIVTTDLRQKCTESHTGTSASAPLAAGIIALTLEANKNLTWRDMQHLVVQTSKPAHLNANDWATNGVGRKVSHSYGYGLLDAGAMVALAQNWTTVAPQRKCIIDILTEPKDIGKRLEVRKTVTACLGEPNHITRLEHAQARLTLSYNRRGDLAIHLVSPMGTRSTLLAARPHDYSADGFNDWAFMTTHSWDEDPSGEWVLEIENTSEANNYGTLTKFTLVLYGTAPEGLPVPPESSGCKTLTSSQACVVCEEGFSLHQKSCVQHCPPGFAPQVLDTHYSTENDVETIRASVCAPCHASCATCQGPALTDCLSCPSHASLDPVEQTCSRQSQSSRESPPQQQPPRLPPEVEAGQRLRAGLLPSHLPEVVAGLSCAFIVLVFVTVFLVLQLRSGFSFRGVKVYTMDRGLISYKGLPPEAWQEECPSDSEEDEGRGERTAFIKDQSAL
Sequence,furin cleavage Z-score (7.5 min),furin cleavage Z-score (15 min),furin cleavage Z-score (30 min)
B1,0.288 (inactive),-0.105 (inactive),1.66
B2,-2.07 (inactive),-0.069 (inactive),-1.52 (inactive)
B3,-0.861 (inactive),-1.86 (inactive),0.256 (inactive)
B4,-0.592 (inactive),-0.736 (inactive),-0.784 (inactive)
B5,9.84 (active),11 (active),8.47 (active)
B6,1.27,1.33,0.916 (inactive)
B7,10.5 (active),11.2 (active),8.65 (active)
B8,-0.0202 (inactive),0.46 (inactive),-0.107 (inactive)
B9,5.37 (active),7.31 (active),4.83 (active)
B10,-1.81 (inactive),1.42,1.16
B11,-0.179 (inactive),0.272 (inactive),-0.181 (inactive)
B12,-0.539 (inactive),-1.15 (inactive),0.556 (inactive)
B13,-2.22 (inactive),0.376 (inactive),-0.682 (inactive)
B14,0.554 (inactive),1.14,0.545 (inactive)
B15,6.87 (active),9.4 (active),7.76 (active)
B16,0.222 (inactive),0.569 (inactive),0.432 (inactive)
B17,0.91 (inactive),-0.28 (inactive),-1.13 (inactive)
B18,8.73 (active),9.48 (active),8.32 (active)
B19,12.2 (active),12.1 (active),10 (active)
B20,0.973 (inactive),0.919 (inactive),1.37
B21,-0.409 (inactive),-0.331 (inactive),0.819 (inactive)
B22,0.352 (inactive),-0.11 (inactive),-0.537 (inactive)
B23,1.04,-0.157 (inactive),2.06

Sequence,furin cleavage Z-score (7.5 min),furin cleavage Z-score (15 min),furin cleavage Z-score (30 min)
B24,9.98 (active),9.64 (active),8.26 (active)
B25,7.85 (active),6.99 (active),6.51 (active)
B26,-0.792 (inactive),0.463 (inactive),-0.89 (inactive)
B27,-0.352 (inactive),1.58,-0.0165 (inactive)
B28,12.7 (active),13.7 (active),10.6 (active)
B29,11.1 (active),11.2 (active),7.55 (active)
B30,6.49 (active),5.07 (active),4.07 (active)
B31,10.1 (active),10.4 (active),9.44 (active)
B32,-0.985 (inactive),0.416 (inactive),-1.25 (inactive)
B33,1.47,0.142 (inactive),1.5
B34,10.9 (active),11.6 (active),7.85 (active)
B35,13.4 (active),14.2 (active),10.3 (active)
B36,-1.55 (inactive),0.357 (inactive),-0.33 (inactive)
B37,0.218 (inactive),0.0316 (inactive),0.64 (inactive)
B38,-1.19 (inactive),-1.25 (inactive),0.404 (inactive)
B39,-0.221 (inactive),-0.464 (inactive),-2.47 (inactive)
B40,7.45 (active),7.54 (active),8.29 (active)
B41,1.85,1.04,0.965 (inactive)
B42,5.64 (active),5.62 (active),3.16
B43,-1.56 (inactive),0.436 (inactive),0.927 (inactive)
B44,4.89 (active),5.22 (active),3.7 (active)
B45,7.22 (active),8.22 (active),6.95 (active)
